Screens (PubChem BioAssay)
In the library only some 2.9% were active in any assay of this set; here they are far more common.
MEKK2 WT-MEK5: raises or lowers MEK5 binding to wildtype human MEKK2 PB1 domain | binding response (% of control), % at 10 µM | bead flow cytometry, Alexa488-MEK5 binding to MEKK2 WT; actives lie on both sides | actives 1.1% (n = 290,000); in the data active = binding response below about 67% or above about 130%
MEKK2mut PB1 HTS: signal of MEK5 binding to mutant human MEKK2 PB1 domain; actives 0.35% (n = 290,000); percent response, % at 10 µM; bead flow cytometry, Alexa488-MEK5 binding to MEKK2 mutant; AID 1530; in the data active = percent response above about 24%, passing the limit was not always enough
FID counter: fluorescent intercalator displacement, NS3 helicase counter-screen; DNA fluorescent intercalator displacement, fluorescence; inhibition, % at 7.9 µM; actives 0.17% (n = 290,000); AID 1845; in the data active = inhibition above about 37%;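 note: higher means more ethidium bromide displaced from hairpin DNA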
dFosB activator: mouse delta FosB homodimer activation. AID 493131. actives 0.99% (n = 340,000). activation, % at 25 µM. purified delta FosB, TAMRA-CDK5 oligo fluorescence polarization; percent of positive-control signal above neutral wells;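 active = mean activation above about 17%, with every replicate also reaching it, limit read from the data, passing the limit was not always enough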
Target sequence (P13346 whole entry, looked up): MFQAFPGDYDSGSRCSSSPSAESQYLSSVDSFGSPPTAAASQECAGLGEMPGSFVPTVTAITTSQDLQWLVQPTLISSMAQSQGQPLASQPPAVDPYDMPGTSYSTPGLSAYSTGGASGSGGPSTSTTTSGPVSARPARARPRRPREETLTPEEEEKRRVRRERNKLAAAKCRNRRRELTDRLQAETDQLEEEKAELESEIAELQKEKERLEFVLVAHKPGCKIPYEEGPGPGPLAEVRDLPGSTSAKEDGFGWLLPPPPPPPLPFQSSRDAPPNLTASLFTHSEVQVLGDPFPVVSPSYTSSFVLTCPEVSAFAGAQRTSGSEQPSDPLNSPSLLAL
MEKK3 PB1 HTS: raises or lowers MEK5 binding to the human MEKK3 PB1 domain. bead-based flow cytometry, Alexa488-MEK5 binding to MEKK3; actives lie on both sides; 0 = blocked by unlabeled MEK5, 100 = vehicle. Q99759. actives 1.4% (n = 290,000). binding response (% of control), % at 10 µM;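 active = binding response more than 3 SD above or below the average of its plate-row segment, actives on both sides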;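 note: Alexa488 bead fluorescence after subtracting the streptavidin-only scavenger bead signal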
MEKK2wt confirm: raises or lowers MEK5 binding to wildtype human MEKK2, retest; shares compounds with MEKK3 PB1 HTS; bead flow cytometry, Alexa488-MEK5 binding to MEKK2 WT; actives lie on both sides; binding response (% of control), % at 10 µM; actives 2.4% (n = 5,900); AID 1892; in the data active = binding response below about 16% or above about 210%; inactive = in between
MEKK2mut-MEK5: signal of MEK5 binding to mutant human MEKK2, retest | AID 1893 | percent response, % at 10 µM | shares compounds with MEKK3 PB1 HTS | actives 2% (n = 5,900) | bead flow cytometry, Alexa488-MEK5 binding to MEKK2 mutant; in the data active = percent response mostly above about 71%, no sharp cut-off; inactive = mostly below about 38%;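 note: higher means compound restores mutant binding toward wildtype level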
MEKK3 confirm: MEKK3-MEK5 PB1 inhibition, single concentration confirmation | shares compounds with MEKK3 PB1 HTS | AID 1894 | actives 1.8% (n = 5,900) | bead flow cytometry, Alexa488-MEK5 binding to MEKK3; hits give low values | binding response (% of control), % at 10 µM;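 active = binding response below 72% of control, or above a set upper limit, though filed actives all read lower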;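 note: lower values mean stronger disruption of MEK5 binding to MEKK3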
Large screens that a line does not name were inactive (follow-up assays come after a bar, where shown); [ ] = another dose, or the depositor's remark.

Cc1ccccc1C(=O)NCCCNC(=O)c1ccccn1	none
CNC(=S)NCCc1ccccc1	none
CN(c1ccccc1)S(=O)(=O)c1cccc(NC(=O)CC(C)(C)C)c1	none
CCN(CC)S(=O)(=O)c1ccc(OCC(=O)NCc2ccccc2)cc1	MEKK2 WT-MEK5 38[inhibitor], MEKK3 PB1 HTS 27[inhibitor] | MEKK2wt confirm inactive | MEKK2mut-MEK5 inactive | MEKK3 confirm inactive
O=C(CCSCc1cccc(Cl)c1)NC1CCCC1	none
NC(=O)NC(=O)COC(=O)c1cccnc1Nc1ccccc1F	MEKK2 WT-MEK5 62.0[inhibitor], MEKK3 PB1 HTS 65.0[inhibitor] | MEKK2wt confirm inactive | MEKK2mut-MEK5 inactive | MEKK3 confirm inactive
CN(C)c1ccc(/C=C2\SC(=S)N(Nc3ncc(C(F)(F)F)cc3Cl)C2=O)cc1	MEKK2 WT-MEK5 305.0, MEKK2mut PB1 HTS 309.0 | MEKK2wt confirm inactive | MEKK2mut-MEK5 inactive | MEKK3 confirm 56.0
Cc1cc(C)nc(SC(C)CNS(=O)(=O)c2ccccc2)n1 (configuration not stated)	none
CCN1C(=O)CC(c2ccccc2)CC1=O	none (no result: MEKK2 WT-MEK5, MEKK2mut PB1 HTS, FID counter, MEKK3 PB1 HTS)
O=C(CSc1ccsc1[N+](=O)[O-])NCc1ccco1	none
O=C(Nc1cccnc1)c1cc(F)c(F)cc1Cl	MEKK2 WT-MEK5 1.0[inhibitor], MEKK3 PB1 HTS 1.0[inhibitor] | MEKK2wt confirm inactive | MEKK2mut-MEK5 inactive | MEKK3 confirm inactive
CC1(c2cc(C(F)(F)F)n3nc(C(=O)O)cc3n2)CC1	none
CC(C)CNC1CS(=O)(=O)CC1O (configuration not stated)	none
COc1cc(Cl)c(C)cc1NC(=O)c1ccc(S(C)(=O)=O)cc1	MEKK3 PB1 HTS 45[inhibitor] | MEKK2wt confirm inactive | MEKK2mut-MEK5 inactive | MEKK3 confirm inactive
COc1cc2[nH]c(=O)n(CCC(=O)N3CCc4ccccc4C3)c(=O)c2cc1OC	MEKK3 PB1 HTS 122 | MEKK2wt confirm inactive | MEKK2mut-MEK5 inactive | MEKK3 confirm inactive
COc1ccc2nc(NC(=O)Cc3ccc(OC)c(S(=O)(=O)N4CCOCC4)c3)sc2c1	none
CCN(Cc1ccccc1)S(=O)(=O)c1ccc(C(=O)N(CCCN(C)C)c2nc3ccc(F)cc3s2)cc1	MEKK2 WT-MEK5 210, MEKK2mut PB1 HTS 38 | MEKK2wt confirm 208 | MEKK2mut-MEK5 inactive | MEKK3 confirm inactive
c1ccc(CN2CCC(Nc3nc(-c4cccnc4)nc4ccccc34)CC2)cc1	MEKK2 WT-MEK5 144.0 | MEKK2wt confirm inactive | MEKK2mut-MEK5 inactive | MEKK3 confirm inactive
O=C(O)CCc1nnc2n(Cc3ccc(F)cc3)c(=O)c3ccccc3n12	none
O=C(CCN1CCC(c2ccccc2)C1)c1cccs1 (configuration not stated)	MEKK3 PB1 HTS 81.0[inhibitor] | MEKK2wt confirm inactive | MEKK2mut-MEK5 inactive | MEKK3 confirm inactive
O=C(NCCCNC(=O)c1cnccn1)c1cccc(Cl)c1	none
COc1cc(CC(=O)Nc2cc(S(C)(=O)=O)ccc2Cl)cc(OC)c1OC	none
O=c1c2[nH]c3ccccc3c2ncn1CCC1=CCCCC1	none
CCS(=O)(=O)c1ccc2oc(SCC(=O)c3ccco3)nc2c1	none
O=C(OCc1nc2ccccc2s1)c1ccc(Br)o1	MEKK3 PB1 HTS 144 | MEKK2wt confirm inactive | MEKK2mut-MEK5 inactive | MEKK3 confirm inactive
O=C(Nc1ccc2c(c1)OCO2)c1ccc(NC2CC2)c([N+](=O)[O-])c1	MEKK3 PB1 HTS 151.0 | MEKK2wt confirm inactive | MEKK2mut-MEK5 inactive | MEKK3 confirm inactive
C=CCc1c(C)nc2c(OC)cccc2c1Cl	MEKK3 PB1 HTS 131 | MEKK2wt confirm inactive | MEKK2mut-MEK5 inactive | MEKK3 confirm inactive
COc1ccc2cc(C(=O)C3CCCN(C(=O)c4cncs4)C3)ccc2c1 (configuration not stated)	none
CC(=O)Nc1ccc(NS(=O)(=O)c2cccc3nonc23)cc1	none
CCN(CC(=O)Nc1ccc(NC(C)=O)cc1)C(=O)C(c1ccccc1)c1ccccc1	MEKK3 PB1 HTS 131 | MEKK2wt confirm inactive | MEKK2mut-MEK5 inactive | MEKK3 confirm inactive
COc1ccccc1NC(=O)c1ccc(NC(=O)c2nc3nccc(C)n3n2)cc1	none (no result: MEKK2 WT-MEK5, MEKK2mut PB1 HTS, FID counter, MEKK3 PB1 HTS)
O=C1Nc2ccc([N+](=O)[O-])cc2OC1CCN1CCCC1 (configuration not stated)	MEKK3 PB1 HTS 141.0 | MEKK2wt confirm inactive | MEKK2mut-MEK5 inactive | MEKK3 confirm inactive
COc1ccc(Cn2c(SCc3cc(C)ccc3C)nc3cc(OC)c(OC)cc3c2=N)cc1	MEKK2 WT-MEK5 174, dFosB activator 40 | MEKK2wt confirm inactive | MEKK2mut-MEK5 inactive | MEKK3 confirm inactive
CCOC(=O)C1(Cc2ccccc2Cl)CCN(C(=O)c2cnccn2)CC1	none
Cc1ccccc1CN(C)CC(=O)Nc1c(C)cccc1C(C)C	MEKK3 PB1 HTS 72[inhibitor] | MEKK2wt confirm inactive | MEKK2mut-MEK5 inactive | MEKK3 confirm inactive
Cc1[nH]nc2c1C1(CCC3(CC1)OCCO3)C(C#N)=C(N)O2	MEKK2 WT-MEK5 -3.0[inhibitor], MEKK3 PB1 HTS 1.0[inhibitor] | MEKK2wt confirm inactive | MEKK2mut-MEK5 inactive | MEKK3 confirm inactive
Cc1ccc(NC(=O)CSc2nnc(NC(=O)c3ccco3)s2)cc1	none
COc1ccc(NC(=O)Cc2c(SC)c3ccccc3n2Cc2ccccc2)cc1	MEKK3 PB1 HTS 160 | MEKK2wt confirm inactive | MEKK2mut-MEK5 inactive | MEKK3 confirm inactive
O=C(C[n+]1cc(-c2ccc(F)cc2)n2c1CCC2)Nc1nc(-c2ccc(F)cc2)cs1	dFosB activator inconclusive
Nc1ccc(Nc2ccccc2N)cc1	MEKK3 PB1 HTS 60[inhibitor] | MEKK2wt confirm inactive | MEKK2mut-MEK5 inactive | MEKK3 confirm 60
O=C(COc1ccc(S(=O)(=O)N2CCOCC2)cc1)NCCc1ccccc1	none (no result: MEKK2 WT-MEK5, MEKK2mut PB1 HTS, FID counter, MEKK3 PB1 HTS)
NS(=O)(=O)c1ccc(NC(=O)c2c(F)cccc2Cl)cc1	MEKK3 PB1 HTS 131 | MEKK2wt confirm inactive | MEKK2mut-MEK5 inactive | MEKK3 confirm inactive
Cc1ccc(-n2c(C)cc(C3N=C(N)Nc4nc5ccccc5n43)c2C)c(C)c1 (configuration not stated)	MEKK2 WT-MEK5 134.0, MEKK2mut PB1 HTS 28.0, dFosB activator 64.6 | MEKK2wt confirm inactive | MEKK2mut-MEK5 inactive | MEKK3 confirm inactive
CC1CCC2C(=O)N(c3ccccc3OC(=O)c3ccccc3F)C(=O)C2C1 (configuration not stated)	MEKK3 PB1 HTS 143 | MEKK2wt confirm inactive | MEKK2mut-MEK5 inactive | MEKK3 confirm inactive
Cc1cc(C2N=C(N)Nc3nc4ccccc4n32)c(C)n1-c1ccccc1Cl (configuration not stated)	MEKK2 WT-MEK5 138.0, MEKK2mut PB1 HTS 26.0, dFosB activator 75.6 | MEKK2wt confirm inactive | MEKK2mut-MEK5 inactive | MEKK3 confirm inactive
